This note sets out measurements from the supplement of paper PMC9135407.

This assay has as its system primary human hepatic stellate cells (donor 1). Put plainly: scaled lipid accumulation score (0 = DMSO-like, 1 = nortriptyline-like); higher = stronger HSC inactivation (lipid re-accumulation), active = hit call of the paper. The settings on record: 48 h.
The mark [1] stands for this setting: library stock concentration: 3.33 mM.
The mark [2] stands for this setting: library stock concentration: 10 mM.
The mark [3] stands for this setting: library stock concentration: 80 uM.
The mark [4] stands for this setting: library stock concentration: 400 uM.
Setting [5] is: library stock concentration: 2 mM.
[6] abbreviates: library stock concentration: 1 mM.

Where “and” joins values, the source holds several entries; their conditions need not be identical. Equal values may be shown once. Where a name gives a salt, the structure may show the parent alone. Among all 5,800 compounds or so, about 620 (11%) showed activity. Shown is part of a subset that was picked to be rich in actives. A number with no mark means an inactive call.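 How the source made its calls: active = score above a cut-off or among the top three wells of a plate; in these data no inactive exceeds 0.85.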 Bounds are passed on as bounds.

For `Cc1cnc(-c2ccccc2C(C)C)nc1NCc1ccc(-n2ccnn2)cc1`, the “scaled lipid accumulation score” value under setting [1] was at most -0.009 and the “scaled lipid accumulation score” value under setting [2] is at most 0.

As for `Nc1cc(N2CCCCC2)nc(N)[n+]1OS(=O)(=O)[O-]` [Minoxidil sulfate], the “scaled lipid accumulation score” value (library stock concentration: 17.3 mM) is at most -0.021.

As for `C=CCCCCCCCCC(=O)O` [Undecylenic acid], the “scaled lipid accumulation score” value (library stock concentration: 10.9 mM) was at most 0.

Regarding `O=S(=O)(c1cccc2cnccc12)N1CCCNCC1` [Fasudil (HA-1077) HCl], the “scaled lipid accumulation score” value is at most 0 under setting [1] and 0.14 under setting [2].

`O=S(=O)(c1cccc2c(I)cccc12)N1CCCNCC1` [listing 1 of 2 here]: the “scaled lipid accumulation score” value was at most -0.001 under setting [3], at most -0.001 under setting [4] and 0.204 under setting [5].

In the case of `O=S(=O)(c1cccc2cnccc12)N1CCCNCC1` [Fasudil], for the setting “library stock concentration: 6.9 mM”, the “scaled lipid accumulation score” value was at most -0.006.

`O=c1[nH]ccc2c(S(=O)(=O)N3CCCNCC3)cccc12` [HA 1100 hydrochloride]: the “scaled lipid accumulation score” value under setting [2] is at most -0.001.

With `O=S(=O)(c1cccc2cnccc12)N1CCCNCC1` [Fasudil hydrochloride], under setting [2], the “scaled lipid accumulation score” value is 0.07.

With `O=S(=O)(c1cccc2cnccc12)N1CCCNCC1`, under setting [2], the “scaled lipid accumulation score” value was 0.257.

On to `CC1CN(S(=O)(=O)c2cccc3cnccc23)CCN1` (stereo unspecified), for which the “scaled lipid accumulation score” value under setting [2] is 0.164.

In the case of `O=S(=O)(c1cccc2c(Cl)cccc12)N1CCCNCC1` [listing 1 of 2 here], the “scaled lipid accumulation score” value under setting [2] was 1.02 (active).

Regarding `O=S(=O)(c1cccc2c(Cl)cccc12)N1CCCNCC1` [listing 2 of 2 here], the “scaled lipid accumulation score” value (library stock concentration: 15.4 mM) is 0.912 (active).

Turning to `NCCNS(=O)(=O)c1cccc2c(Cl)cccc12` [A3 hydrochloride], the “scaled lipid accumulation score” value under setting [2] was at most 0.

As for `O=S(=O)(c1cccc2cnccc12)N1CCNCC1`, the “scaled lipid accumulation score” value under setting [2] is 0.248.

Regarding `O=S(=O)(c1cccc2c(I)cccc12)N1CCCNCC1` [listing 2 of 2 here], the “scaled lipid accumulation score” value under setting [2] is 0.931 (active).

On to `O=S(=O)(c1cccc2c(I)cccc12)N1CCCNCC1` [ML-7, Hydrochloride], for which the “scaled lipid accumulation score” value under setting [1] is 0.25.

As for `COCCOc1cc2nc[nH]c(=O)c2cc1OCCOC`, the “scaled lipid accumulation score” value under setting [2] was 0.018.

Regarding `CCCCC[C@H](O)/C=C/[C@H]1C=CC(=O)[C@@H]1CCCCCCC(=O)O` [Prostaglandin A1], under setting [6], the “scaled lipid accumulation score” value is 0.022 and 0.047.

Consider `Nc1nc2c([nH]c(=O)n2[C@H]2C[C@H](O)[C@@H](CO)O2)c(=O)[nH]1` [8-hydroxy-2'-deoxy Guanosine], for which, under setting [6], the “scaled lipid accumulation score” value was at most 0.

`C[C@@H]1CC(=O)NN=C1c1ccc(NN=C(C#N)C#N)cc1`: the “scaled lipid accumulation score” value under setting [2] was 0.073.

`C[C@@H]1CC(=O)NN=C1c1ccc(NN=C(C#N)C#N)cc1` [Levosimendan]: the “scaled lipid accumulation score” value under setting [1] was at most 0 and the “scaled lipid accumulation score” value under setting [2] is at most 0.

Regarding `Cc1ccccc1/C=C/C1=NCCN1` [Metrazoline oxalate], the “scaled lipid accumulation score” value under setting [2] is 0.381.

Regarding `CCCCCC(=O)/C=C/C=C\CCCCCCCC(=O)O` [13-Keto-octadeca-9Z,11E-dienoic acid], for the setting “library stock concentration: 100 uM”, the “scaled lipid accumulation score” value was 0.012.

In the case of `O=Cc1c2[nH]c3ccccc3c2cc2[nH]c3ccccc3c12` [6-Formylindolo [3,2-B] carbazole], the “scaled lipid accumulation score” value under setting [6] was at most -0.02.

As to `NC(C(=O)O)c1ccc(C(=O)O)c(C(=O)O)c1` (stereo unspecified), under setting [2], the “scaled lipid accumulation score” value was at most -0.006.

Turning to `CN(C)c1cc2c(Nc3ccc4c(cnn4Cc4ccccc4)c3)ncnc2cn1`, the “scaled lipid accumulation score” value under setting [2] is 0.524.

Take `Cc1c(NC(=O)OC[C@@H]2COCCN2)cn2ncnc(Nc3ccc4c(cnn4Cc4cccc(F)c4)c3)c12.Cl`: the “scaled lipid accumulation score” value under setting [1] is 1.15 (active) and the “scaled lipid accumulation score” value under setting [2] is 1.2 (active).

Consider `Cc1nc2ccc(NC(=O)Nc3ccnc4cccnc34)cc2o1`, for which the “scaled lipid accumulation score” value under setting [2] is at most -0.006.

`CC(=O)[C@]1(O)Cc2c(O)c3c(c(O)c2[C@@H](O[C@H]2C[C@H](N)[C@H](O)[C@H](C)O2)C1)C(=O)c1ccccc1C3=O` [Idarubicin HCl]: the “scaled lipid accumulation score” value runs as follows: under setting [1], 0.288; under setting [2], 0.179.

As to `CC(=O)[C@]1(O)Cc2c(O)c3c(c(O)c2[C@@H](O[C@H]2C[C@H](N)[C@H](O)[C@H](C)O2)C1)C(=O)c1ccccc1C3=O` [Idarubicin], the “scaled lipid accumulation score” value (library stock concentration: 4 mM) was 0.387 and the “scaled lipid accumulation score” value under setting [2] was at most -0.07.

As for `CC(=O)[C@]1(O)Cc2c(O)c3c(c(O)c2[C@@H](O[C@H]2C[C@H](N)[C@H](O)[C@H](C)O2)C1)C(=O)c1ccccc1C3=O`, the “scaled lipid accumulation score” value under setting [2] was 0.372.

With `CCCCN1CCC(CCC(=O)c2cc(Cl)c(N)cc2OC)CC1`, the “scaled lipid accumulation score” value under setting [2] was 0.511.

Consider `COc1cc(COc2cc(N)c(Cl)cc2C(=O)CCC2CCN(CCNS(C)(=O)=O)CC2)cc(OC)c1.Cl`, for which, under setting [2], the “scaled lipid accumulation score” value is 1.06 (active).

Turning to `COc1cc(N)c(Cl)cc1C(=O)CCC1CCN(CCNS(C)(=O)=O)CC1`, under setting [2], the “scaled lipid accumulation score” value is at most 0.

With `CC(C)(Cc1ccc2ccccc2c1)NC[C@@H](O)COc1cccc(Cl)c1C#N`, the “scaled lipid accumulation score” value is 0.524 under setting [1] and 0.023 under setting [2].

Regarding `CC(C)Oc1ccc(Cc2ccc(NC3=NCCN3)cc2)cc1`, the “scaled lipid accumulation score” value under setting [6] was 0.221.

For `CN(C)C/C=C/C(=O)Nc1cc2c(Nc3ccc(F)c(Cl)c3)ncnc2cc1O[C@H]1CCOC1` [Afatinib  (TOVOK,  BIBW-2992) (10 mM)], the “scaled lipid accumulation score” value under setting [2] is 0.256.

With `CN(C)CC=CC(=O)Nc1cc2c(Nc3ccc(F)c(Cl)c3)ncnc2cc1O[C@H]1CCOC1` [Afatinib (BIBW2992)], under setting [1], the “scaled lipid accumulation score” value is 1.12 (active).

On to `CN(C)CC=CC(=O)Nc1cc2c(Nc3ccc(F)c(Cl)c3)ncnc2cc1OC1CCOC1` (stereo unspecified), for which the “scaled lipid accumulation score” value under setting [5] was 0.855 (active).

Consider `CN(C)C/C=C/C(=O)Nc1cc2c(Nc3ccc(F)c(Cl)c3)ncnc2cc1O[C@H]1CCOC1` [Afatinib  (TOVOK,  BIBW-2992) (2 mM)], for which the “scaled lipid accumulation score” value under setting [5] was 1.29 (active).

`CN(C)C/C=C/C(=O)Nc1cc2c(Nc3ccc(F)c(Cl)c3)ncnc2cc1O[C@H]1CCOC1`: the “scaled lipid accumulation score” value is 0.425 under setting [3], 0.614 under setting [4] and 0.544 under setting [2].

On to `CN(C)C/C=C/C(=O)Nc1cc2c(Nc3ccc(F)c(Cl)c3)ncnc2cc1O[C@H]1CCOC1` [Afatinib  (TOVOK,  BIBW-2992) (0.4 mM)], for which, under setting [4], the “scaled lipid accumulation score” value is 0.318.

As for `CN(C)C/C=C/C(=O)Nc1cc2c(Nc3ccc(F)c(Cl)c3)ncnc2cc1O[C@H]1CCOC1` [Afatinib (BIBW2992)], the “scaled lipid accumulation score” value under setting [2] is 0.323.

Turning to `Cc1cc(/C(=C/Nc2ccc(Cl)cc2)C(=O)Nc2ccc(Cl)cc2)on1`, the “scaled lipid accumulation score” value under setting [2] is 0.332.

Consider `CCCCCC#CCC#CCCCCCCCC(=O)O` [9,12-Octadecadiynoic Acid], for which, under setting [6], the “scaled lipid accumulation score” value was 0.001.
